This is a sample that favours compounds with a hit; in the whole collection about 32% have one here.
PostGolgi yeast: growth inhibition of a yeast mutant, post-Golgi transport screen; post-Golgi transport phenotypic cell assay; inhibition, % at 10 µM; hit rate 0.9% among 98,000;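 note: yeast cells grown in 1536-well plates; yeast grown about 18 h at 30C before absorbance read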
CYP2C19 inhib: inhibitors of human CYP2C19; P33261; CYP2C19 Supersomes, luciferin-H EGE luminescence, 30 min; inhibition, % at 5 µM; hit rate 21% among 96,000; AID 778;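 active = CYP2C19 inhibition above a set limit at 5 µM in the primary screen, cut at about 50% in these data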;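 note: plate controls were negative control wells for no effect and 2.5 mM tranylcypromine positive control for full effect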
Target sequence (P33261 whole entry, looked up): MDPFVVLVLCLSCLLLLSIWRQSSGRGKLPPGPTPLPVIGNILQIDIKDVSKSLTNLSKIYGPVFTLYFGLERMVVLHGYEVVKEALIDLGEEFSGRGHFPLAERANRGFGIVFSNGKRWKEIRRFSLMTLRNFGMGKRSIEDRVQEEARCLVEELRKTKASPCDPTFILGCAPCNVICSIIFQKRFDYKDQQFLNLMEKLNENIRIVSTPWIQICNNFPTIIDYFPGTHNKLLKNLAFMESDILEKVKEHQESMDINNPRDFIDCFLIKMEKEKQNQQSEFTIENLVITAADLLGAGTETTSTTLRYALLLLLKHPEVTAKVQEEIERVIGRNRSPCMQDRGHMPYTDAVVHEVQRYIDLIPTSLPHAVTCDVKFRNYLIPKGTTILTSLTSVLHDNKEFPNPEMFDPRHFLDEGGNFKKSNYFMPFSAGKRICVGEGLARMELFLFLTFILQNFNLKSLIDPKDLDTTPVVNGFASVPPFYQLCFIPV
PostGolgi ctrl: growth of the yeast control strain, post-Golgi counter-screen | hit rate 5% among 98,000 | inhibition, % at 10 µM | efflux-deficient yeast background strain, growth absorbance A615, 16 h
CYP2C9 inh: human CYP2C9 inhibition. hit rate 20% among 96,000. inhibition, % at 5 µM. CYP2C9 Supersomes, luciferin-H conversion, luminescence. P11712;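 active = blocking of liver enzyme CYP2C9 beyond about 50% at 5 µM, limit read from the data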
CYP2C19 act: cytochrome P450 2C19 (human) activation; P33261; recombinant CYP2C19, luciferin-H EGE luminescence; hits give high values; 0 = fully inhibited enzyme, 1 = untreated enzyme; activation factor at 5 µM; 96,000 tested, under 10 active; AID 1025;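 active = activation factor of at least 2 at 5 µM in the primary screen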;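 note: 0 = wells with 2.5 mM tranylcypromine and 1 = vehicle-only wells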
CYP2C9 act: increases human cytochrome P450 2C9 activity; P11712; AID 1024; recombinant CYP2C9, luciferin-H conversion, luminescence; hits give high values; factor 1 = untreated enzyme, 0 = blocked; activation factor at 5 µM; hit rate 1.4% among 96,000;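 active = activation factor of 2 or more for CYP2C9 at a 5 µM dose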;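 note: 0 = sulfaphenazole-blocked wells and 1 = vehicle-only wells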
* = called active by the depositor; . = not tested or not shown. Cut-off read from the data, not from the text of the source, unless noted: active = inhibition above about 30%; inactive = the rest.

SMILES	PostGolgi yeast	CYP2C19 inhib	PostGolgi ctrl	CYP2C9 inh	CYP2C19 act	CYP2C9 act
COc1ccc(C2CC(C(F)(F)F)n3ncc(C(=O)O)c3N2)cc1OC (configuration not stated)	4	-23	-3	-19	1.2	1.2
O=C(NCCCN=C1NS(=O)(=O)c2ccccc21)c1ccc(S(=O)(=O)N2CCOCC2)cc1	1	-9	6	19	1.1	0.8
Cc1ccc(N2C(=O)c3ccccc3C2O)nc1 (configuration not stated)	-1	79*	14	40	0.2	0.6
O=C(Nc1nccs1)c1ccc(COc2ccccc2Br)o1	0	88*	18	91*	0.1	0.1
C=CCc1c(C)nc(SCCC)[nH]c1=O	-6	-2	7	-7	1	1.1
N#CCN1CCN(CC(=O)Nc2ccc(OCc3ccccc3)cc2)CC1	-3	22	0	44	0.8	0.6
CC(C)(C)C1=Nn2c(nnc2-c2ccco2)SC1	5	33	10	32	0.7	0.7
CC(C)(C)NC(=O)C(c1ccco1)N(C(=O)Cn1nnc(-c2ccc(F)cc2)n1)c1ccccc1F (configuration not stated)	76*	23	79*	12	0.8	0.9
CC(Oc1ccccc1)c1ccnc2nc(/N=C/N(C)C)nn12 (configuration not stated)	1	3	-6	-16	1	1.2
FC(F)(F)c1cnc(Nc2ccc(N3CCOCC3)cc2)c(Cl)c1	0	40	11	-63	0.6	1.6
Nc1nc2nc(-c3ccccc3)cc(=O)n2[nH]1	1	12	16	1	0.9	1
COCCNC(=O)C(C)Oc1ccc(Cl)cc1Cl (configuration not stated)	5	94*	6	46	0.1	0.5
O=C(c1cc(S(=O)(=O)N2CCCCC2)ccc1F)N1CCCCC1	2	13	8	17	0.9	0.8
Cc1cc(NC(=O)CSc2n[nH]c(CC(C)C)n2)no1	0	18	11	16	0.8	0.8
Cc1ccc(-c2nnc(N(C)C(=O)c3ccccn3)s2)cn1	-6	2	1	6	1	0.9
CC(=O)N1CN(CCCn2ccnc2)Cc2c1sc1c2CCCC1	-12	94*	-5	96*	0.1	0
Cc1ccc(Cn2c(CN(C)Cc3ccccc3)nc3c2c(=O)n(C)c(=O)n3C)cc1	0	78*	38*	94*	0.2	0.1
Cc1noc(C)c1CSc1nc2ccccc2c(=O)n1-c1ccccc1	-6	37	18	84*	0.6	0.2
CC1(C)CC(=O)CC(=Nc2ccc3[nH]c(=O)[nH]c3c2)C1	2	1	-3	3	1	1
CC1CCN(S(=O)(=O)c2cccc(C(=O)O)c2)CC1	-8	-10	0	-4	1.1	1
Cc1ccn2cc(CNS(=O)(=O)c3ccc(Cl)s3)nc2c1	-6	30	-6	23	0.7	0.8
CCOC(=O)Cn1nc(C)n(-c2ccccc2)c1=O	-2	-12	-3	6	1.1	0.9
COc1ccccc1OC(=O)c1ccc(S(=O)(=O)N(C)C)cc1	-1	36	-1	52*	0.6	0.5
COc1nc(OC)nc(N2CCC(C(=O)NCc3ccc(F)cc3)CC2)n1	-1	-5	11	-46	1.1	1.5
COCCSc1nc2sc3c(c2c(=O)n1-c1ccccc1)CCN(C)C3	-7	98*	18	33	0	0.7
SMILES	PostGolgi yeast	CYP2C19 inhib	PostGolgi ctrl	CYP2C9 inh	CYP2C19 act	CYP2C9 act
O=c1cc(-c2ccccc2)nc2nc(-c3ccccc3)[nH]n12	-2	-1	7	59*	1	0.4
COc1ccc(Cl)cc1NC(=O)N(C)Cc1c(C)nn(C)c1C	3	86*	0	-143	0.1	2.4*
Cc1ccc(S(=O)(=O)N2CCCN(S(=O)(=O)c3ccc(C)cc3)CC2)cc1	9	8	11	-66	0.9	1.7
O=C(/C=C/c1ccc(-c2ccccc2[N+](=O)[O-])o1)c1ccc(Br)cc1	-4	21	11	13	0.8	0.9
Cc1cc(C)nc(NS(=O)(=O)c2ccc(NC(=O)c3ccc(S(=O)(=O)N4CCOCC4)cc3)cc2)n1	-3	-7	-1	-4	1.1	1
COc1ccc(CN(Cc2cc3ccc(C)cc3[nH]c2=O)Cc2nnnn2C2CCCC2)cc1	.	93*	.	93*	0.1	0.1
CCc1noc(C)c1C(=O)Nc1ncc(C)s1	19	47	-2	33	0.5	0.7
COC(=O)c1sccc1NC(=O)CSc1ccccc1NS(=O)(=O)c1ccccc1Cl	0	4	14	87*	1	0.1
O=C(NCc1cccs1)C1CC(=O)N(c2ccccc2)C1 (configuration not stated)	2	22	2	-14	0.8	1.1
O=C(Nc1ccncc1)c1ccc2c(c1)OCCO2	-7	77*	2	50*	0.2	0.5
CCCCc1ccc(NC(=S)NCc2cccs2)cc1	-4	9	29	8	0.9	0.9
O=C(c1ccccc1NS(=O)(=O)c1ccc(F)cc1)N1CCCC1	-7	31	2	11	0.7	0.9
O=C(NCc1ccc(F)cc1)C(Cc1ccccc1)NS(=O)(=O)c1cccs1 (configuration not stated)	9	89*	3	50*	0.1	0.5
COc1ccc(-c2n[nH]c(C)c2-c2ccc(Cl)cc2)c(O)c1	13	63*	77*	48	0.4	0.5
C=CCOc1nc(-c2ccncc2)nc2ccccc12	17	79*	48*	64*	0.2	0.4
COc1cccc(C(c2nnnn2Cc2ccc(F)cc2)N2CCC(C(N)=O)CC2)c1OC (configuration not stated)	4	21	-4	11	0.8	0.9
CSCCC(NC(=O)c1ccc(Cl)cc1)C(=O)NC(C)(C)C (configuration not stated)	1	44	6	62*	0.6	0.4
Cc1onc(-c2c(F)cccc2Cl)c1C(=O)Nc1cccc2nsnc12	2	24	42*	54*	0.8	0.5
O=C(CSc1nc2ccccc2c(=O)n1CCC(=O)N1CCCCC1)NCc1ccccc1	3	.	16	.	.	.
O=c1c2nnn(Cc3ccccc3)c2ncn1-c1ccccc1	-3	-1	34*	-38	1	1.4
O=C(CSc1nc2ccc([N+](=O)[O-])cc2[nH]1)NCCc1ccccc1	16	82*	-1	81*	0.2	0.2
CCOc1ccccc1OCCOc1ccccc1OC(C)C	4	56*	3	11	0.4	0.9
CCOC(=O)C1CCN(C(=O)CN(c2ccc(OC)cc2)S(=O)(=O)c2c(C)nn(C)c2C)CC1	-3	31	-6	49	0.7	0.5

Screening data as filed in PubChem.
